Assay outcomes (PubChem)
The list is not random: actives were taken first. Their share in the collection is about 2.7%.
TGFb inhibitor: TGF-b pathway inhibition; HepG2 CAGA-GFP TGF-b/SMAD3 reporter, GFP fluorescence, 18 h; TGF-beta stimulated, 500 pg/mL final; Potency, µM (series often up to 46.1 µM), inactives show top-dose activity, negative = inhibition, usual class: inhibitors; 410,000 compounds, 1.2% hits; AID 588855; further: on the % scale 0 is the no-effect control and ±100 the full control effect; nearly all actives have a fitted effect of over 65% in size
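TGF-beta reporter screen: HEPG2 CAGA-GFP, 1% FBS, 500 pg/mL TGF-beta final, 18 h; per-cell GFP summed per well; curves fitted and categorized by class.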
ATXN viability: cell viability loss in ATXN counter-screen; Potency, µM (doses to about 56.7 µM), usual class: cytotoxic; 400,000 compounds, 0.49% hits; AID 651635; S2 cells (HEK-293 line with an ATXN2-luciferase reporter) viability, CellTiter-Fluor protease fluorescence, 24 h; further: nearly all actives have a fitted effect of over 40% in size
HepG2 tox: counter-screen for TGF-b inhibitors: cytotoxicity in HepG2 cells | 410,000 compounds, 0.76% hits | AID 588856 | Potency, µM (titrated, usually from 46.1 µM), inactives show top-dose activity change, negative = cytotoxicity, actives largely listed as cytotoxic | HepG2 CAGA-GFP viability, ATP luminescence, 18 h
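HepG2 CAGA-GFP cells (1000/well, DMEM with 1% FBS) received compound, then TGF-beta at 500 pg/mL final, and were incubated 18 hours at 37 degrees C. Viability was read by CellTiter-Glo luminescence. Media-only wells were set as complete cell-killing and DMSO as no toxicity.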
ATXN2 expr inh: ATXN2 expression inhibition. HEK-293 ATXN2-luciferase reporter, luminescence, 24 h. Potency, µM (doses to about 57 µM), without a hit: top-dose activity change, negative = inhibition, hits mostly inhibitors. 360,000 compounds, 0.72% hits. AID 1745845; further: on the % scale 0 is the no-effect control and ±100 the full control effect; nearly all actives have a fitted effect of over 55% in size
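ATXN2-luciferase reporter cells (luciferase flanked by upstream and downstream ATXN2 gene portions) were treated 24 h at 37 °C with compounds at up to 57 uM. SteadyGlo luminescence gave expression; GF-AFC fluorescence gave viability.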
ALOX12 inh: ALOX12 (human) lipoxygenase inhibition; 580,000 compounds, 1.1% hits; purified 12hLO, xylenol orange hydroperoxide absorbance; Potency, µM (titrated, usually from 108 µM), inactives show at the top dose activity change, negative = inhibition, hits mostly inhibitors; AID 1671190; P18054; further: on the % scale 0 is the no-effect control and ±100 the full control effect
Target sequence (P18054 whole entry, looked up): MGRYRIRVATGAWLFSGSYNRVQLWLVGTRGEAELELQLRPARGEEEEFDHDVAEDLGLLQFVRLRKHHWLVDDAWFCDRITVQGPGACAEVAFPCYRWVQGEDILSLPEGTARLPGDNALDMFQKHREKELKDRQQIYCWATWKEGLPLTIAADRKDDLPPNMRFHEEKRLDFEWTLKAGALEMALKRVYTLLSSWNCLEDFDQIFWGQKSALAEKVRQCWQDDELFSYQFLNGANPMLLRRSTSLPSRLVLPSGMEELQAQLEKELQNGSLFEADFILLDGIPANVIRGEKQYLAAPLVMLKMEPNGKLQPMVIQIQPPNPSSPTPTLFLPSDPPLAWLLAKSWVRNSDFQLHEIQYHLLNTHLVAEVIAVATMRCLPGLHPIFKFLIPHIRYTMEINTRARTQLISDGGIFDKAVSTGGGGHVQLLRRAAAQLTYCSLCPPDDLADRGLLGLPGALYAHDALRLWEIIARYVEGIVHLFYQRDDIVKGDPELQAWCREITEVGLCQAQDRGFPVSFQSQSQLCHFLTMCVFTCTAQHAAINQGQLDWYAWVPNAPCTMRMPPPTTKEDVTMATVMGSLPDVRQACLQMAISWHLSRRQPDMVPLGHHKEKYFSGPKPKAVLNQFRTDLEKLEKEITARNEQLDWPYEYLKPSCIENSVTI
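Purified human 12hLO (150 nM final) in 25 mM Hepes, 0.01% Triton X-100, pH 7.0 was preincubated 15 min at room temperature with compound. Then 40 uM arachidonic acid was added, 30 min. Hydroperoxide was read by Fe-XO absorbance ratio 573/405 nm.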
* marks the source's active call; other numbers are inactive results; i = inactive; ? = inconclusive; / = no result shown; ! = not confirmed by another sample. The call rests on the fitted dose curve; in most records, active means well fitted curve in the direction sought with a large enough effect; inconclusive means small, poorly fitted or top-dose-only effect, or another doubt; inactive means no such curve, though single readings can be large; an effect the other way counts as inactive or inconclusive. Potency means the concentration at half of the fitted maximal effect.

SMILES	TGFb inhibitor	ATXN viability	HepG2 tox	ATXN2 expr inh	ALOX12 inh
Cc1cccc(NC(=S)NC2CCCC2)n1	?	?	-12.7%	/	44.7µM*
Nc1ccc(N2CCCCC2)c2nonc12	12.6µM*	i	-75.9%	/	?
Cc1ccc(S(=O)(=O)/N=C2/NC(=O)/C(=C/c3ccccc3)S2)cc1	?	i	-17.0%	7.1%	12.6µM*
C=CCn1c(SCC)nc2sc3c(c2c1=O)CCc1ccccc1-3	?	i	-0.2%	18.0%	21.4%
O=C(CC1(O)C(=O)N(CN2CCOCC2)c2ccccc21)c1ccc(F)cc1 (centres undefined)	/	/	/	/	24.7%
c1ccc(COc2ncnc3c2ncn3CCCNC2CCN(Cc3ccccc3)CC2)cc1	14.1µM*	/	15.8µM*	25.1µM*	-10.5%
CCOC(=O)c1ccc(NC(=S)NN)cc1	-20.0%	i	-7.1%	15.2%	?
COc1ccccc1C(NC(=O)C1CCN(CCc2ccc(Br)cc2)CC1)c1ccccn1 (centres undefined)	-6.3%	i	-24.9%	-16.9%	39.8µM*
O=C(COc1ccc(Cl)cc1Br)OCC(=O)c1ccc(-c2ccccc2)cc1	/	/	/	/	4.6%
Cc1cccc(NC(=O)CCN2CCN(Cc3cccc4ccccc34)CC2)c1	/	/	/	/	28.2µM*
COc1ccc2c(c1)c(C(=O)CNc1nc(C)cs1)c(C)n2C	0.0%	i	-21.6%	-11.9%	8.91µM*
Cc1c(NC(=O)c2ccc([N+](=O)[O-])o2)cccc1-c1nc2ncccc2o1	?	?	25.1µM*	?	-1.0%
CCCCC1=CC2=CC(=O)C(C)(OC(=O)CCc3ccccc3)C(=O)C2=CO1 (centres undefined)	1.0%	i	-4.1%	-4.2%	12.6µM*
CC1(Cc2ccc(C(F)(F)F)o2)C(=O)Nc2ccc(-c3cccc(C(F)(F)F)c3)cc21 (centres undefined)	14.1µM*	i	17.8µM*	?	?
Cc1cccc(C(=O)Nc2ccc(C(=O)/C=C/c3ccncc3)cc2)c1	11.2µM*	i	-52.0%	1.3%	?
O=C(/C(=N/N=C/c1ccc(O)c(O)c1O)c1ccccc1)c1ccccc1	?	?	-49.4%	?	14.1µM*
CCN(C(=O)COC(=O)Cc1sc(N)nc1-c1ccc(C)cc1)c1cccc2ccccc12	/	/	/	/	-2.5%
N#Cc1c(C2CC2)cc(C(F)(F)F)[nH]c1=O	/	/	/	/	5.1%
O=[N+]([O-])c1ccccc1S(=O)(=O)Nc1ncccn1	-7.3%	i	3.4%	-2.2%	-6.0%
CCOc1cc(/C=C/c2ccc3cccc([N+](=O)[O-])c3n2)ccc1O	12.6µM*	?	-34.8%	-8.1%	?
CSc1nccc(-c2cc(NCc3cccnc3)nc3[nH]ccc23)n1	/	/	/	/	76.1%
NS(=O)(=O)c1ccc(CCNC(=O)c2ccc([N+](=O)[O-])s2)cc1	?	i	20µM*	-34.2%	-14.9%
Cc1nc2ccccc2nc1N/N=C/c1ccc(O)cc1	-5.9%	i	-16.1%	41.8%	-21.6%
CC(=O)NS(=O)(=O)c1ccc(N=c2ssc3c2-c2ccc(C)cc2NC3(C)C)cc1	3.0%	?	-12.2%	-2.1%	15.8µM*
CC1(CCCCc2ccccc2)COc2ccc(C(=O)NCCN3CCOCC3)cc2N1 (centres undefined)	/	/	/	/	100µM*
SMILES	TGFb inhibitor	ATXN viability	HepG2 tox	ATXN2 expr inh	ALOX12 inh
CC1(C)CCCC(C)(C#CCN2CCN(C(c3ccccc3)c3ccccc3)CC2)O1 (centres undefined)	/	/	/	/	10µM*
CCN(CC)c1ccc(C=Nc2ccc(Br)c(Cl)c2)cc1	/	/	/	/	32.1%
COc1cccc(CNC(=O)C2CCN(c3cc(C(F)(F)F)nc(C)n3)CC2)c1	/	/	/	/	11.2%
CC1CCCCC1NC(=O)C1CCC1 (centres undefined)	/	/	/	/	-18.3%
O=C(N1CCN(Cc2ccccc2)CC1)C(F)(F)C(F)(F)C(F)(F)C(F)(F)F	/	/	/	/	28.2µM*
CCOc1c(Br)cc(/C=C2/NC(=O)NC2=O)cc1Br	/	/	/	/	2.1%
COc1cc(CN2CCC(C(=O)NC(c3ccc(-c4ccccc4)cc3)c3cnccn3)CC2)cc(OC)c1 (centres undefined)	?	?	22.4µM*	?	?
CC1CN(CCOc2ccc(Cl)c(Cl)c2)CC(C)O1 (centres undefined)	1.0%	i	-17.8%	0.1%	0.447µM*
C=CCc1cc(CNC)cc(OC)c1OCC	/	/	/	/	4.6%
N#Cc1c(SCC(N)=O)nc2c(c1C(F)(F)F)CCCC2	/	/	/	/	-7.1%
CCOc1ccc(S(=O)(=O)NCCc2csc(-c3ccc(Cl)cc3)n2)cc1	11.2µM*	?	-67.5%	?	?
CCn1c(=O)n(CC(=O)N(C)Cc2ccc(C)cc2C)c2ccccc21	/	/	/	/	-1.9%
Cc1cc(C)nc(SCc2ccc(C(=O)N/N=C/c3cccc(O)c3O)cc2)n1	0.0%	?	-16.9%	?	-11.9%
O=C(c1ccoc1)N(Cc1cccs1)C1CC1	/	/	/	/	8.3%
COc1ccc(-c2coc3cc(OCC(=O)N4CCN(c5ccc(F)cc5)CC4)ccc3c2=O)cc1	/	/	/	/	-9.3%
Cc1ccc(C(c2ccccc2)c2c(C)[nH]c3ccccc23)s1 (centres undefined)	14.1µM*	?	-99.3%	?	?
CCN(CC)CCCNC(=O)c1nn(-c2ccc(C)cc2)c(=O)c2c1c1ccccc1n2C	5.3%	i	-28.6%	-10.0%	?
